From PubChem BioAssay
BAZ2B inh = BAZ2B (human) inhibition. hit rate 4.4% among 360,000. Potency, µM (series often up to 114 µM), usual class: inhibitors. AlphaScreen BAZ2B-H3K14Ac peptide displacement. Q9UIF8; also: nearly all actives have a fitted effect of over 60% in size
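Inhibition is scored as reduced AlphaScreen emission. The BAZ2B/b-H3(5-23)K14Ac complex (50 nM each) in PBS pH 7.4, 0.01% Tween-20 meets compound (up to 110 uM) for 30 min at RT before bead addition.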
G9a inh = inhibitors of human histone lysine methyltransferase G9a; G9a H3K9 monomethylation, AlphaScreen, 2 h; hit rate 8.8% among 350,000; Potency, µM (doses to about 102 µM), actives largely listed as inhibitors; Q96KQ7; also: nearly all actives have a fitted effect of over 75% in size
Target sequence (Q96KQ7 913-1193 limits assumed): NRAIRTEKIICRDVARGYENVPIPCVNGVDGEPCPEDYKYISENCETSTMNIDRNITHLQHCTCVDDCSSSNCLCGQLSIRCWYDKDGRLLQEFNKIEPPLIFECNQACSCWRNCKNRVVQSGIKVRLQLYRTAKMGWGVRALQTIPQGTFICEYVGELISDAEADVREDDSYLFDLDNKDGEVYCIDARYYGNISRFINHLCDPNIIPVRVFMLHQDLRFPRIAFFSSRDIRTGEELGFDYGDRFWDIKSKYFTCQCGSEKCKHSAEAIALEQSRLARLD
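Methyltransferase reactions run at room temperature for 2 h (20 nM enzyme, 500 nM biotin-H3K9 peptide, 20 uM SAM) after a 15 min compound preincubation; product detected by AlphaScreen beads and anti-H3K9me1 antibody.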
HP1b binding inh = HP1-beta chromodomain-methylated histone interaction inhibition. P83916. AlphaScreen HP1-beta / biotin-H3K9me3 peptide binding. Potency, µM (top dose mostly 114 µM), usual class: inhibitors. hit rate 0.56% among 390,000; also: nearly all actives have a fitted effect of over 70% in size
Target sequence (P83916 whole entry, looked up): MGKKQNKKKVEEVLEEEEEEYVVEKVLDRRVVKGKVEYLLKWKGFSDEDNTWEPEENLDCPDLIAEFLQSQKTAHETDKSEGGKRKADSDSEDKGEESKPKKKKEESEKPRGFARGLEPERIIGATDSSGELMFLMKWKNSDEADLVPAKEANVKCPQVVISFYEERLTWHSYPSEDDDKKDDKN
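Compound inhibition of the preformed complex between 50 nM HP1-beta and 50 nM biotinylated H3K9me3 peptide was read by AlphaScreen. Buffer was PBS pH 7.4 with 0.01% Tween-20. Incubations ran 30 min at room temperature, with 10 ug/mL donor/acceptor beads.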
JMJD2A Tudor = JMJD2A Tudor domain (human) inhibition; Potency, µM (top dose mostly 114 µM), most hits filed as inhibitors; O75164; AID 504339; AlphaScreen JMJD2A-Tudor / H3K4me3 peptide binding; hit rate 4.4% among 390,000; also: nearly all actives have a fitted effect of over 50% in size
GLS inh = inhibitors of human glutaminase (GLS); O94925; GLS enzymatic activity, qHTS titration; Potency, µM (highest dose often 45.5 µM), hits mostly inhibitors; hit rate 0.21% among 410,000; AID 624170
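Glutamate formation by hKGA was monitored fluorometrically using coupled glutamate oxidase, HRP and Amplex Red. Substrate was added as 1 mM L-glutamine solution; incubation was 30 min at RT after an initial read.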
A number is an active result; i = inactive; ? = inconclusive; nt = no result given; [ ] = dose if it differs, or a comment. Shown are actives, neighbours in structure and some others; about 10% of the full set was active somewhere. Calls follow the shape of the dose curve; as a rule, active = well fitted curve in the direction sought with a large enough effect; inconclusive = small, poorly fitted or top-dose-only effect, or another doubt; inactive = no such curve, though single readings can be large; an effect the other way counts as inactive or inconclusive.

SMILES	BAZ2B inh	G9a inh	HP1b binding inh	JMJD2A Tudor	GLS inh
Cc1ccc(C)c(NC(=O)CSc2sc3c(O)cc(=O)[nH]c3c2C#N)c1	50µM	i	i	i	i
NC(=O)C1=CC2C3C=CC2(O)C(=O)OC3O1 (centres undefined)	nt	nt	i	i	i
COc1cc(/C=C/C(=O)OC2CC3CCC2(C)C3(C)C)ccc1O (centres undefined)	i	i	i	i	i
O=C(NC(=S)NNC(=O)c1ccccc1[N+](=O)[O-])c1ccc(Br)cc1	i	8.9µM	i	i	i
NC(=O)C1(N2CCCCC2)CCN(C(=O)Nc2ccc(F)cc2)CC1	i	i	i	i	i
O=C(/C=C/c1ccc(F)cc1)N1CCCN(C(=O)/C=C/c2ccc(F)cc2)CC1	i	i	i	i	i
Cc1cccc(-n2nc(C)c3c(C(=O)O)cc(-c4cccs4)nc32)c1	i	i	i	i	i
Nc1nc2ccc(Cl)cc2cc1C(=O)NCCc1c[nH]c2ccccc12	nt	nt	nt	nt	i
CCn1c(SCC(=O)OCc2ccccc2)nnc1-c1ccco1	i	i[12.7 µM]	i	i	i
CCOc1cc(CNCCc2ccccc2)ccc1OCC(=O)NC(C)(C)C	i	i	?	?	i
CCC(=O)N1CCCC1(C)C(=O)Nc1ccc2nc(C)ccc2c1 (centres undefined)	nt	nt	nt	nt	i
Cc1ccc(S(=O)(=O)N2CCOCC2)cc1C(=O)NCC1CCCO1 (centres undefined)	i	nt	i	i	i
CN(C)/C=C1/NC(=S)NC1=O	i	35µM	89µM	8.9µM	10µM
COc1cccc(NC(=O)C2CCN(c3nnc(C)c4c(C)n(-c5ccccc5)nc34)CC2)c1	i	i	i	i	i
Cc1ccccc1CN1C(=O)c2ccccc2Sc2ccc(C(=O)NC3CCCCC3)cc21	i	i	i	i	i
Cc1ccc2nc(/C(C#N)=C/c3ccc(-c4cccc(Cl)c4)o3)[nH]c2c1	?	?	i	i	i
Cc1cccc(CNC(=O)C2CCN(c3nc4ccc(Cl)cc4[nH]3)CC2)c1	i	i	i	i	i
C[C@@H]1CN([C@H](C)CO)C(=O)CCCn2cc(nn2)CO[C@H]1CN(C)S(=O)(=O)c1ccc(-c2ccccc2)cc1	nt	nt	nt	nt	i
CCOC(=O)c1nc(Nc2ccc(C(=O)O)cc2)c2ccccc2n1	i	39.8µM	i	28.2µM	i
O=C(Nc1cccc(Cl)c1)c1ccc(NCCCN2CCOCC2)c([N+](=O)[O-])c1	45µM	i[0.501 µM]	?	?	i
NS(=O)(=O)c1ccc(Nc2nc(-c3ccc(O)cc3O)cs2)cc1	?	i	i	i	i
c1ccc(Nc2scc(-c3ccccc3)[n+]2Cc2ccco2)cc1	nt	16µM	?	?	i
c1coc(Cn2c(SCc3nc4ccccc4[nH]3)nnc2-c2cnccn2)c1	i	32µM	i	?	i
CCc1cc(=O)[nH]c(SCc2nc(-c3ccc(C(F)(F)F)cc3)no2)n1	i	i	i	i	i
CC(=O)c1cccc(OCC(O)CNCC2COc3ccccc3O2)c1 (centres undefined)	32µM	i[0.501 µM]	50µM	0.79µM	i
SMILES	BAZ2B inh	G9a inh	HP1b binding inh	JMJD2A Tudor	GLS inh
CC1CCCN(S(=O)(=O)c2ccc(C(=O)Nc3nnc(C4=COCCO4)o3)cc2)C1 (centres undefined)	79.4µM	nt	nt	nt	nt
COc1ccc(N=Nc2cc(C)c(O)c(CN3CCCCC3)c2)cc1	13µM	11µM	28µM	22µM	i
CCOc1ccccc1CNC(=O)c1ccc2c(c1)sc1nc(-c3cccc(OC)c3)cn12	i	?	i	i	i
CN(C)c1ccc(/C=C/c2ccc3ccccc3[n+]2C)cc1	45µM	7.9µM	?	79µM	i
O=C(CSc1nnc(-c2cccnc2)n1Cc1ccco1)NCc1ccc2c(c1)OCO2	i	?	i	i	i
CCSc1n[nH]c(=S)s1	?	1.4µM	?	20µM	i
COc1ccc(NS(=O)(=O)c2ccccc2C(=O)O)cc1	nt	nt	nt	i	nt
CCOC(=O)Cc1csc(NC(=O)/C=C/c2ccco2)n1	i	50.1µM	i	i	i
CN(C)CCOCCOc1ccc(Cl)cc1C(C)(C)C	50µM	8.9µM	?	3.2µM	i
CCCOc1ccc(N2C(=O)CC(SC(=NCC)NCC)C2=O)cc1 (centres undefined)	i	i	i	i	i
Cc1ccccc1CN1CCN(C(=O)[C@H]2O[C@@H](n3cnc4c(N)ncnc43)[C@H](O)[C@@H]2O)CC1	nt	nt	nt	nt	i
CC(C)C(NC(=O)c1ccccc1F)C(=O)NCc1ccccc1 (centres undefined)	i	i	i	40µM	i
Cc1ccc(/C=C/C(=O)c2cc(Br)ccc2OC(=O)c2ccco2)cc1	i	i	i	i[11.4 µM]	i
COc1ccc(Cn2ncc3c4sc(C)cc4n(C)c3c2=O)cc1	nt	nt	nt	i	nt
O=C(NCc1cccs1)c1cccnc1SCCS(=O)(=O)c1ccc(C(F)(F)F)cn1	i	15.8µM	i	i	i
CCOc1cc(CNCc2cccnc2)ccc1OCC(=O)NC(C)(C)C	?	50µM	i	i	i
COc1cccc(C(c2sc3ncnn3c2O)N2CC(C)OC(C)C2)c1 (centres undefined)	i	i	i	i	i
Cc1ccsc1C(=O)NCc1ccc(F)cc1	i	i	i	i	i
COc1ccc(N2CCN(C3CCCN(S(=O)(=O)c4ccc(C)cc4C)C3)CC2)cc1 (centres undefined)	25µM	35µM	?	32µM	i
CN(C)S(=O)(=O)c1cccc(N=c2scc(-c3ccc4c(c3)NC(=O)CO4)n2CC2CCCO2)c1 (centres undefined)	50µM	i[12.7 µM]	?	?	i
CN(C(=O)CSc1nc2ccccc2o1)C1CCCCC1	i	i	i	i	i
COc1ccc(CCNC(=O)CSC(=O)c2ccccc2)cc1OC	i	18µM	i	i	i
CN(C)c1ccc(C(CNS(=O)(=O)c2ccc(F)cc2)c2c[nH]c3ccccc23)cc1 (centres undefined)	18µM	10µM	?	25µM	i
Cc1cc(C(=O)OCC(=O)N2CCc3ccccc32)c(C)o1	i	i	i	i	i
Clc1cccc(/C(Cc2nc3ccccc3[nH]2)=N\Nc2ccccc2)c1	i	6.3µM	i	?	i
CNCCOc1ccccc1OC(C)C	?	18µM	i	2.2µM	i
COc1ccc(NC(=O)CN2CCN(C3c4ccccc4-c4ccccc43)CC2)c(OC)c1	?	45µM	i	?	i
O=[N+]([O-])c1cc([N+](=O)[O-])c2n[nH]c(-c3ccccc3)c2c1	i	i	i	i[11.4 µM]	i
COc1ccc(C(C)=NNc2ccc([N+](=O)[O-])cc2S(=O)(=O)Nc2ccccc2C(=O)O)c(OC)c1	nt	nt	i	?	i
Fc1ccc(-c2n[nH]c(=S)n2-c2ccc3c(c2)OCCO3)cc1	i	nt	?	2.82µM	i
